Survival data for 25 compounds are collected here from PubChem BioAssay AID463173 (ICCB-Longwood Screening Facility, Harvard Medical School, 2010).

The campaign covered roughly 52,000 compounds. About 4,300 (8.3%) were called active. No stated cut-off is given here; in the data, active means survival mostly below about 52% (no sharp cut-off); inactive means mostly above about 56%. The sample as a whole holds a higher share of actives than the screen did.

The test has as its system DeltatarO mutant. Kind of test: growth inhibition of S. aureus wild type versus tarO mutant, primary screen, teichoic acid synthesis inhibitors, RN4220, OD600 (AID 463173). The note with it: OD600, 18 h, stronger effect = lower value, screened at 18.75 µg/mL (by protocol).
Turning to `Cc1ccc(NC(=O)c2oc3ccc4c(c3c2C)C(=O)CC(C)(C)O4)c(C)c1`, the survival is 83% (inactive).

As to `CCC(=O)n1nc(-c2cccnc2)nc1NCc1ccc(F)cc1`, the survival was 88% (inactive).

In the case of `COc1ccc(-c2cc(C(F)(F)F)n3nc(C(=O)Nc4cccc(Cl)c4C)cc3n2)cc1`, the survival was 70% (inactive).

Consider `O=c1[nH]nc(SC(F)(F)C(F)(F)C(F)(F)F)c(=O)[nH]1`, for which the survival is 37% (active).

On to `Cc1c(CCNC(=O)c2ccc(Br)o2)sc2nc(-c3ccc(Cl)cc3)nn12`, for which the survival is 75% (inactive).

On to `CCOc1ccccc1NC(=O)C1=C(C)Nc2ncnn2C1c1cccs1` (stereo not given), for which the survival is 37% (active).

As to `COc1ccc(NC(=O)C2CCCN(c3cnccn3)C2)c(OC)c1` (stereo not given), the survival was 107% (inactive).

As for `CCCn1c(SCc2nc(-c3ccccc3OCC)no2)nnc1-c1ccc(Cl)cc1`, the survival was 43% (active).

For `Cc1cccc(CNC(=O)CCCn2c(=O)c3cccn3c3ccc(F)cc32)c1`, the survival was 79% (inactive).

As for `CCCN1C(=O)c2[nH]nc(-c3ccc(F)cc3)c2C1c1ccc(O)c(OCC)c1` (stereo not given), the survival was 51% (inactive).

For `CCc1ccc(CNC(=O)C2COc3ccccc3C2)cc1` (stereo not given), the survival is 81% (inactive).

For `Nc1nn(-c2ccccc2)nc1NC=O`, the survival is 95% (inactive).

As to `O=c1c2sc3ccccc3c2n(Cc2ccccc2)c(=O)n1CCc1ccccc1`, the survival was 71% (inactive).

With `COCCn1c(C)cc(O)c(C(c2ccccc2)N2CCN(c3ccccc3)CC2)c1=O` (stereo not given), the survival is 49% (inactive).

Consider `CC(NC(=O)Cn1c(=O)oc2cc(S(=O)(=O)N3CCCCCC3)ccc21)c1ccccc1` (stereo not given), for which the survival is 82% (inactive).

`CCOc1ccc(C(C(=O)NC2CCCC2)N(Cc2ccco2)C(=O)Cn2nnc3ccccc32)cc1OC` (stereo not given): the survival was 110% (inactive).

For `COc1ccccc1OCCSc1nc(-c2ccc(C(C)(C)C)cc2)nc2cc(=O)[nH]n12`, the survival was 49% (inactive).

Consider `CCOCCCNC(=O)C(c1ccc(OC)cc1)N(Cc1ccc2c(c1)OCO2)C(=O)c1ccc(NC(C)=O)cc1` (stereo not given), for which the survival is 50% (inactive).

For the compound `CCOC(=O)c1ccc(Nc2nc3ccc(C(=O)c4ccccc4)cc3n3c(C)nnc23)cc1`, the survival was 109% (inactive).

On to `Cc1ccc(C)c(NC(=O)CCn2cnnn2)c1`, for which the survival is 148% (inactive).

Turning to `O=C(CSc1n[nH]c(-c2ccccc2Cl)n1)NCc1ccc(F)cc1`, the survival is -4% (active).

On to `COC(=O)CN(C#N)c1nc(C)cc(C)n1`, for which the survival was 94% (inactive).

For the compound `Nc1c(C(=O)Nc2ccc(Cl)cc2F)sc2nc(-c3cccs3)ccc12`, the survival is 58% (inactive).

On to `COc1cccc(Cn2nnc3c(=O)[nH]c(C4CCCN(C(=O)c5ccc(C)cc5)C4)nc32)c1` (stereo not given), for which the survival was 90% (inactive).

Consider `O=C1CCC(=O)N1CNc1ccccc1`, for which the survival was 85% (inactive).
